Bioassay records from PubChem BioAssay.
Most compounds without a hit are left out; they make up all but 6.2% or so of the library.
MARV entry inh = inhibitors of Marburg virus binding or cell entry | Marburg virus pseudotyped entry inhibition, cell reporter | AID 540276 | Potency, µM (doses to about 37.8 µM), most hits filed as inhibitors | actives 1.8% (n = 300,000); calls by dose curve; tested in HEK293 cells
HCMV inh = blocks human cytomegalovirus replication; HFF cells, HCMV-luciferase reporter, 72 h; active compounds read low; activity change, negative = inhibition, % at 57.5 µM; actives 4.5% (n = 410,000); AID 1259415; in the data active = activity change below about -60%; inconclusive = no clear call, values can overlap the other calls; inactive = above about -39%
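Cell-based, HFFs, 1000 cells/well, 16 h 37C; cpds in DMSO + HCMV-luc, MOI 1 PFU/cell; 72 h 37C; OneGlo luminescence after 5 min RT; norm. to buffer vs Salinomycin 10uM.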
Lassa entry inh = blocks Lassa virus binding to or entry into cells | Lassa virus pseudotype entry inhibition, cell reporter | Potency, µM (titrated, usually from 37.9 µM), hits mostly inhibitors | actives 1.2% (n = 300,000) | AID 540256; calls by dose curve; tested in HEK293 cells; note: nearly all actives have a fitted effect of over 50% in size
FMDV inh = blocks foot and mouth disease virus. FMDV antiviral cell-based qHTS. Potency, µM (titrated, usually from 57.9 µM), most hits filed as inhibitors. actives 1.2% (n = 410,000); calls by dose curve; tested in HEK293T cells; note: read-out not given here; nearly all actives have a fitted effect of over 45% in size
Large screens that a line does not name were inactive.

COc1ccc(NC(=O)c2ccc3c(=O)n(-c4ccc(OC)cc4OC)c(=S)[nH]c3c2)c(OC)c1	FMDV inh inconclusive
CN1CCN(S(=O)(=O)c2cccc(C(=O)NC3(C)CCS(=O)(=O)C3)c2)CC1 (stereo unspecified)	none
COC(/C(=N/O)c1ccc(Cl)cc1)c1ccccc1 (stereo unspecified)	MARV entry inh inconclusive, HCMV inh -94, Lassa entry inh inconclusive
O=C(Nc1cccc(S(=O)(=O)N2CCOCC2)c1)c1ccc(Cl)c([N+](=O)[O-])c1	MARV entry inh inconclusive, FMDV inh 39.8µM
COc1ccc(-c2nc(CSCC(=O)N3CCN(c4ccc(F)cc4)CC3)c(C)o2)cc1	MARV entry inh inconclusive, HCMV inh -90, FMDV inh 13µM
CC(NCc1ccccc1O)C12CC3CC(CC(C3)C1)C2 (stereo unspecified)	HCMV inh -86.9, FMDV inh inconclusive (no result: MARV entry inh, Lassa entry inh)
COc1ccc(NCc2cc3cc4c(cc3n(CC(=O)Nc3ccc(C)cc3C)c2=O)OCO4)cc1	none (no result: MARV entry inh)
CC1(C)SC2C(NC(=O)C(NC(=O)N3CCNC3=O)c3ccccc3)C(=O)N2C1C(=O)O (stereo unspecified)	none (no result: MARV entry inh, HCMV inh, Lassa entry inh)
O=C1Nc2ccccc2/C1=C\c1cccn1-c1ccc(OC(F)(F)F)cc1	FMDV inh inconclusive
O=C1OC(Nc2nc3ccccc3s2)c2ccccc21 (stereo unspecified)	none
CCC1(O)C(=O)OCc2c1cc1n(c2=O)Cc2cc3c(N)cccc3nc2-1 (stereo unspecified)	MARV entry inh inconclusive, HCMV inh -98, Lassa entry inh inconclusive
COc1cccc(CN2CCC2(C)C(=O)Nc2ccc3c(c2)CCN3C(C)=O)c1F (stereo unspecified)	none (no result: MARV entry inh, Lassa entry inh)
Cc1ccc(NC(=O)CCSc2ccccn2)cc1	MARV entry inh inconclusive
COc1ccccc1NC(=O)COc1ccc(C(=O)OCC(=O)NC(C)(C)C)cc1OC	FMDV inh 22.4µM (no result: Lassa entry inh)
O=c1[nH]cnc2sc3c(c12)CN(Cc1ccccc1)CC3	none (no result: HCMV inh)
Cn1ncc(Cl)c1C(=O)NCc1ccc(Cl)cc1	HCMV inh -72, FMDV inh inconclusive
Cc1ccc(S(=O)(=O)N(C)c2ccc(OCC(=O)Nc3nc4c(ccc5ccccc54)s3)cc2)cc1	MARV entry inh 1.41µM
O=C(Nc1cccc(C2=NCCN2)c1)Nc1cccc(C2=NCCN2)c1	HCMV inh -80.6 (no result: MARV entry inh, Lassa entry inh)
COc1ccc(/C=N/Nc2nc(-c3cccnc3)nc3ccccc23)cc1OC	MARV entry inh inconclusive
Cc1ccc(-n2[nH]c(C)c(/C=N/Nc3ccc([N+](=O)[O-])cc3[N+](=O)[O-])c2=O)cc1C	Lassa entry inh inconclusive, FMDV inh 10µM
COc1ccc(CCC(=O)Nc2nc3ccccc3[nH]2)cc1	Lassa entry inh inconclusive
Cc1cccc(C(C)C)c1NC(=O)CN(C)Cc1cccc(F)c1	HCMV inh inconclusive, FMDV inh inconclusive
CC(=O)N1CCc2cc(S(=O)(=O)N3CCc4ccccc43)ccc21	MARV entry inh inconclusive, HCMV inh -68, Lassa entry inh inconclusive, FMDV inh inconclusive
Nc1nc(SCC(=O)NCCCO)nc2sc3c(c12)CCC3	none
NC(=O)C1CCN(CC(=O)Nc2cccnc2Cl)CC1	none
COCC(=O)N(C)CC1CCCN(CCc2ccccc2OC)C1 (stereo unspecified)	MARV entry inh inconclusive
Cc1ccc(C)c(N2CCN(C(=O)c3cnn(-c4ccccc4Cl)c3C3CCN(C(=O)OC(C)(C)C)CC3)CC2)c1	Lassa entry inh inconclusive, FMDV inh inconclusive (no result: MARV entry inh)
NC(=O)CC(NC(=O)Cc1ccc(Br)cc1)c1ccc(N2CCN(c3ccccc3)CC2)c([N+](=O)[O-])c1 (stereo unspecified)	HCMV inh -62, FMDV inh inconclusive (no result: MARV entry inh, Lassa entry inh)
CC(=O)c1cccc(-c2ccnc3c2CC(C(=O)NCCc2ccccc2)O3)c1 (stereo unspecified)	none (no result: MARV entry inh, Lassa entry inh)
Cc1cc(C)n(-c2nc(Nc3ccccc3C)nc(-n3nc(C)cc3C)n2)n1	HCMV inh -97 (no result: Lassa entry inh, FMDV inh)
Cc1c(C#N)c(N)nc2c3c(sc12)NC(=O)CC3c1ccc(Cl)cc1 (stereo unspecified)	MARV entry inh inconclusive, HCMV inh -81, Lassa entry inh inconclusive, FMDV inh 22µM
Cc1ccc(NC(=O)c2ccccc2)cc1-n1cnnn1	HCMV inh -73.2
Cn1c(=O)c2c(nc(SCCN3CCCCC3)n2Cc2ccc(Cl)cc2)n(C)c1=O	MARV entry inh inconclusive, HCMV inh -95, Lassa entry inh inconclusive
O=c1cc(-c2ccccc2)[nH]c2nc3ccccc3n12	MARV entry inh 5.8µM, Lassa entry inh inconclusive
N#CNC(=Nc1ccc(Cl)cc1)Oc1ccccc1	none
